Shown are actives, neighbours in structure and some others; about 2.4% of the full set was active somewhere.
Pol kappa inh – blocks human DNA polymerase kappa activity | purified Pol kappa, fluorescent DNA synthesis assay, 10 min | Potency, µM (titrated, usually from 107 µM), without a hit: top-dose activity, negative = inhibition, usual class: inhibitors | hit rate 0.53% among 400,000; also: % is scaled to controls: 0 for no effect and ±100 for the full control effect
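50 nM final substrate added after 15 min RT preincubation of 10 nM Pol kappa with compound; fluorescence read at 0 and 10 min.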
Pol eta inh – DNA polymerase eta (human) inhibition | AID 588591 | Q9Y253 | hit rate 1.2% among 390,000 | recombinant Pol eta, fluorescent DNA replication assay | Potency, µM (titrated, usually from 114 µM), for the others: top-dose activity change, negative = inhibition, actives largely listed as inhibitors; also: % is scaled to controls: 0 for no effect and ±100 for the full control effect
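Fluorescent replication assay: 50 nM final substrate added after a 15 min room-temperature compound preincubation with 10 nM enzyme. Signal taken at 0 min and again at 10 min.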
WRN helicase inh – inhibitors of human WRN helicase; Q14191; WRN helicase unwinding, fluorescent forked duplex, kinetic; Potency, µM (series often up to 114 µM), inactives show top-dose activity change, negative = inhibition, usual class: inhibitors; hit rate 0.46% among 360,000; AID 651768; also: % is scaled to controls: 0 for no effect and ±100 for the full control effect; nearly all actives have a fitted effect of over 55% in size
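Kinetic red-fluorescence monitoring (525/598 nm) tracks WRN helicase activity after 100 nM fluorophore-quencher forked duplex and 2 mM ATP are added to 20 nM enzyme pretreated 15 min at room temperature with compound.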
POLB inh – blocks human DNA polymerase beta activity | AID 485314 | Potency, µM (doses to about 114 µM), inactives show at the highest dose activity change, negative = inhibition, hits mostly inhibitors | Pol beta primer extension/strand displacement, fluorescence kinetic | hit rate 1.3% among 340,000; also: % is scaled to controls: 0 for no effect and ±100 for the full control effect
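Values derive from four-parameter Hill fits of normalized kinetic data: reads at 0 and 10 min following addition of 50 nM substrate to 10 nM Pol beta preincubated 15 min with compound.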
FEN1 inhibitor – human FEN1 inhibition. hit rate 0.35% among 390,000. Potency, µM (highest dose often 114 µM), without a hit: at the top dose activity change, negative = inhibition, hits mostly inhibitors. AID 588795. Recombinant FEN1 flap cleavage, fluorescence, 15 min; also: % is scaled to controls: 0 for no effect and ±100 for the full control effect; nearly all actives have a fitted effect of over 65% in size
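FEN1 at 10 nM preincubated with compounds 15 min at room temperature, then flap DNA substrate added at 50 nM final. Signal read at 0 and 15 min; concentration-response fitted with four-parameter Hill equation.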
Pol iota inh – inhibitors of human DNA polymerase iota; Pol iota fluorescent replication assay, 10 min; Q9UNA4; hit rate 1% among 390,000; Potency, µM (highest dose often 115 µM), without a hit: at the top dose activity, negative = inhibition, most hits filed as inhibitors
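Fluorescent replication assay read twice, at 0 min and 10 min after adding 50 nM (final) substrate. Enzyme (10 nM) and compounds were first incubated 15 min at room temperature; enzyme-free buffer wells were negative controls.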
An asterisk follows results filed as active; ? = inconclusive; . = no result shown; ! = a repeat was not active; [ ] = another dose, or the depositor's remark. Calls follow the shape of the dose curve; as a rule, active = well fitted curve in the direction sought with a large enough effect; inconclusive = small, poorly fitted or top-dose-only effect, or another doubt; inactive = no such curve, though single readings can be large; an effect the other way counts as inactive or inconclusive. Potency is read from the fitted curve at half-maximal effect.

SMILES	Pol kappa inh	Pol eta inh	WRN helicase inh	POLB inh	FEN1 inhibitor	Pol iota inh
COc1ccc(NC(=O)CSc2nc3n[nH]c(C)c3c(=N)n2-c2ccc(Cl)c(C)c2)cc1OC	6.8%	50.1µM*	-5.2%	3.55µM*	-9.2%	34.7%
O=C(Cn1c(=O)c2cccn2c2ccc(F)cc21)N1CCN(c2ccccc2)CC1	4.2%	11.3%	.	3.8%	9.6%	?
CCC(=O)N1c2ccccc2CC1C(=O)NCCCN1CCN(c2ccccc2)CC1 (configuration not stated)	-3.0%[60.1 µM]	-19.2%	.	10.4%	11.8%	23.6%
Cc1nn2c(-c3cccc(NC(=O)CN4CCOCC4)c3)nnc2c2ccccc12	0.8%[60.1 µM]	?	-5.3%[11.6 µM]	.	?	39.8µM*
O=[N+]([O-])c1ccc(O)c(C=Nc2ccc3nc(-c4ccccc4)[nH]c3c2)c1	-15.4%	?	-31.6%	28.2µM*	-21.2%	-12.0%
CN(C)c1ccc(/C=C/C(=O)c2cc(Cl)ccc2O)cc1	-8.4%	?	50.1µM*	26.8%	-33.7%	-17.9%
COc1cc(OC)c(N(C)C(=O)c2sc3nc4n(c(=O)c3c2C)CCCC4)cc1Cl	-18.6%	-15.5%	.	89.1µM*	-6.5%	20.2%
O=C(CSc1nc2ccccc2c2nc3ccccc3n12)NCc1ccco1	?	?	-24.3%	8.91µM*	?	?
CCSc1ncc(Cl)c(C(=O)N(Cc2ccc(N(C)C)cc2)C2CCS(=O)(=O)C2)n1 (configuration not stated)	-12.8%	-5.4%	-19.0%	-10.7%	1.1%	4.9%
O=C(NC(Cc1ccccc1)C(=O)O)/C(=C\c1ccco1)NC(=O)c1ccc(Br)cc1 (configuration not stated)	50.1µM*	?	?	-21.6%	3.2%	20µM*
CCN1/C(=C/c2ccc3cccc(C)c3[n+]2CC)Sc2ccccc21	-9.9%	-16.9%	?	50.1µM*	39.8µM*	?
O=C(O)CCc1ccc(-c2cccs2)n1NC(=O)c1ccc(O)cc1	?	89.1µM*	-17.1%[57.1 µM]	?	-1.6%	?
Cc1ccn2c(=O)nc(SCC(=O)NCc3ccco3)nc2c1	-18.3%	?	?	.	9.8%	?
Cc1nnc(N/N=C/c2ccccc2O)n1N	-18.5%	-10.9%	-5.6%	-0.1%	0.9%	14.1µM*
CC(C)(C)n1ncc2c(=O)n(Cc3c(Cl)cccc3Cl)cnc21	7.5%	.	.	.	-13.6%	5.1%
Nc1nccc(/C=C/c2c(F)cccc2Cl)n1	-1.3%	-15.3%	-24.4%[57.1 µM]	0.7%	11.0%	69.3%
O=C(CSc1nc2ccccc2c(=O)n1Cc1ccco1)NCc1ccccc1	-3.4%	11.7%	-5.5%[57.1 µM]	.	-9.8%	-9.1%
O=C(Nc1ccccc1)Nc1ncc([N+](=O)[O-])s1	-7.6%	-8.5%	-3.0%	-2.0%	9.2%	21.2%
Oc1cccc(Nc2cc(-c3ccccc3)ncn2)c1	-15.4%	-23.0%	.	0.2%	-16.4%	-8.6%
O=c1ccc2cc(S(=O)(=O)NCc3ccc(Cl)cc3)ccc2[nH]1	?	2.6%	.	11.2µM*	8.9%	?
COc1ccc(S(=O)(=O)NC(=O)C2(C)CCN2C(=O)CC2CCCCC2)cc1OC (configuration not stated)	.	.	5.2%[57.1 µM]	.	.	.
CC(=O)/C=C/c1ccccc1Oc1c(F)c(F)nc(F)c1F	-7.1%[60.1 µM]	-9.0%	-1.6%	55.1%	-23.3%	?
O=C(C[C@@H]1C[C@@H]2c3cc(NC(=O)C4CCC4)ccc3O[C@@H]2[C@@H](CO)O1)NCc1ccc(Cl)cc1	.	-4.9%	-0.6%	.	.	.
COc1ccc(NC(=O)Nc2cn(CC(C)C)c(=O)c3ccccc23)c(OC)c1	-9.8%	-10.8%	.	26.7%	-10.0%	35.4%
C/C(=N\Nc1ccc(Cl)c(C(=O)O)c1)c1cc2ccccc2o1	-3.5%	-20.2%	-20.6%	16.4%	2.5%	98.7%
COc1ccc(CCNC(=O)Cc2c(C)c3c(cc(C)c4c(C)coc43)oc2=O)cc1	6.8%	-21.9%	.	28.0%	-0.8%	29.2%
